Results taken from PubChem BioAssay (NCATS).
Inconclusive results are not listed. Activity calls are given as the source filed them. Unless noted, the call rests on the fitted dose curve; in most records, active means well fitted curve in either direction with a large enough effect (not every such curve was filed as active); inconclusive means small, poorly fitted or top-dose-only effect, or another doubt; inactive means flat fitted curve, though single readings scatter.

Experiments:
[1] = AP1 Signaling Pathway (AID 357); conditions: ME-180 AP-1-bla reporter, EGF-induced, beta-lactamase ratio, 5 h; at 17.2 µM (top of the series) unless noted; further: on the % scale 0 is the no-effect control and ±100 the full control effect
How it was run: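 Titration-series screen for positive or negative modulators of EC50 EGF-induced signaling in ME-180 cells carrying an AP-1-driven beta-lactamase reporter. After 5 hours at 37 degrees Celsius, CCF4 460nm/530nm emission ratio gave %Activity; AC50 values derived.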

[2] = NFAT Signaling Pathway (AID 444); conditions: Jurkat NFAT-bla M1, carbachol, beta-lactamase ratio, 5 h; at 17.2 µM (top of the series) unless noted;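 further: carbachol stimulus at about its EC50 of 1 µM final; on the % scale 0 is the no-effect control and ±100 the full control effect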
How it was run: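 Jurkat cells with NFAT-driven β-lactamase reporter and co-expressed M1 receptor, stimulated with carbachol (final 1 uM, ~EC50), compound titration, 5 h at 37 °C. CCF4 loaded 1 h at RT; 460/530 nm ratio gave %activity and AC50.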

[3] = Stat Signaling Pathway (AID 446);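 further: ME-180 cervical cancer cells given 40 pM IL-6 alongside compound; SIE-controlled beta-lactamase reporter measured as 460/530 nm FRET emission ratio; on the % scale 0 is the no-effect control and ±100 the full control effect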
How it was run: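 Compound effects on IL-6-induced STAT reporter activity were measured in ME-180 cells. After overnight culture, cells were co-treated with 40 pM IL-6 for 5 hrs before beta-lactamase substrate loading at room temperature.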

[4] = target: Glucocorticoid receptor (Homo sapiens) (UniProt P04150); experiment: GR-GFP Redistribution (AID 450;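 active means compounds whose dose series gives a full or clear partial fitted curve of increased nuclear translocation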; further: potency means the concentration at half of the fitted maximal effect); conditions: U2OS GR-GFP nuclear translocation, laser cytometry, 2 h
Sequence of Glucocorticoid receptor (Homo sapiens) (P04150 whole entry, looked up, the tested form may be a part): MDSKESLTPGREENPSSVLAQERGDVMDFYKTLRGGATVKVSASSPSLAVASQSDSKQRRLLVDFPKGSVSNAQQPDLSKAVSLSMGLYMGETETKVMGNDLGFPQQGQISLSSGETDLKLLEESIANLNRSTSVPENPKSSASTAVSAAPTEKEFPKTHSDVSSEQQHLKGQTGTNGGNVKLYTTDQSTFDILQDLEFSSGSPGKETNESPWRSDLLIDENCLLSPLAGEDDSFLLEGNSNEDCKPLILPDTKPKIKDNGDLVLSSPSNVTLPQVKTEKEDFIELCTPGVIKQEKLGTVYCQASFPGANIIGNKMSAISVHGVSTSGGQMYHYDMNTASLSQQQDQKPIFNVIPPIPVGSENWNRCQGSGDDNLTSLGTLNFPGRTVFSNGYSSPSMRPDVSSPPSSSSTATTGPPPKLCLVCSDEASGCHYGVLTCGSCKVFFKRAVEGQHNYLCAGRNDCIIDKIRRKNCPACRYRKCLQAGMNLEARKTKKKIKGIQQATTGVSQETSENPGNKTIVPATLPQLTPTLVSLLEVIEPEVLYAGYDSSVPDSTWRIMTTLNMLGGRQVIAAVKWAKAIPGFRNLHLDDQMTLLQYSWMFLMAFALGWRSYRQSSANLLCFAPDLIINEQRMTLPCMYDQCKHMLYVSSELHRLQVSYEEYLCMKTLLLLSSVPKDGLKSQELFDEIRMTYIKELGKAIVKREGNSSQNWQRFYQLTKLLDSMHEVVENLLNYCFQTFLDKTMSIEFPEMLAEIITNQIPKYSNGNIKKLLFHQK

[5] = target: Cytochrome P450 1A2 (Homo sapiens) (UniProt P05177); experiment: p450-cyp1a2 (AID 410; calls by dose curve;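 further: -100% = full effect of reference inhibitor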)
Sequence of Cytochrome P450 1A2 (Homo sapiens) (P05177 whole entry, looked up): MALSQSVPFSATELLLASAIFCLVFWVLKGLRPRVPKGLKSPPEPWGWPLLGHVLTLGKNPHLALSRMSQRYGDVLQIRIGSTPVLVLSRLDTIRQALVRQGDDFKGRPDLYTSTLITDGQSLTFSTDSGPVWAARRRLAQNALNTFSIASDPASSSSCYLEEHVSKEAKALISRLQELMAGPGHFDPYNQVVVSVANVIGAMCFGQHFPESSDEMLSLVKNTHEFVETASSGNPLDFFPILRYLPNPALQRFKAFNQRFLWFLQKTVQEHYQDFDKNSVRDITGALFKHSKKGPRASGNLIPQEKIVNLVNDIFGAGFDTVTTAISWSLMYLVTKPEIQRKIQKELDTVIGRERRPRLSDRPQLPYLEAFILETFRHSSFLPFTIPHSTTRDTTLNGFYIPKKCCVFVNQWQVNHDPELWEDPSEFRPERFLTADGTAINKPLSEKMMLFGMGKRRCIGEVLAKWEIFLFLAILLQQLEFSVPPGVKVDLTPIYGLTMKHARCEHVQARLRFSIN
How it was run: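 O-Demethylation of luciferin 6' methyl ether by human CYP1A2 is monitored as luciferase luminescence. Substrate sits at Km (100uM); enzyme is 20nM. Values are scaled to 57 uM furafylline as maximal inhibition.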

[6] = target: Glucocorticoid receptor (Homo sapiens) (UniProt P04150); experiment: GR-EFC Redistribution (AID 451; calls by dose curve; further: potency means the concentration at half of the fitted maximal effect); conditions: CHO-K1 GR-EFC translocation, beta-gal luminescence, 2 h
How it was run: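 CHO-K1 cells expressing nuclear EA and GR-ED fragments of b-gal; compounds titrated up to 46 uM final, 2 h at 37 C. GR nuclear translocation read as complemented b-gal luminescence after 1 h RT detection.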

[7] = target: Mitogen-activated protein kinase 10 (Mus musculus) (UniProt Q61831); experiment: JNK3 AlphaScreen Assay (AID 530);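 further: kinase came from lysate of stimulated human HepG2 cells; signal reports phosphorylation of biotinylated GST-cJun 1-79 at Ser73 with 10 µM ATP; on the % scale 0 is the no-effect control and ±100 the full control effect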
How it was run: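 Activity was read by AlphaScreen after JNK3-containing HepG2 lysate (cytokine pre-activated) phosphorylated biotinylated GST-cJun with 10 uM ATP at room temperature. Phospho-Ser73 cJun antibody with Protein-A acceptor beads provided detection.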

[8] = target: 3',5'-cyclic-AMP phosphodiesterase 4B (Homo sapiens) (UniProt Q07343); experiment: qHTS Assay for Inhibitors of PDE-IV (AID 607; active means well fitted activation curve with a large enough effect in the main read-out, with a control signal flat, not every such curve was filed as active; further: % of control where 0% means no effect)
Sequence of 3',5'-cyclic-AMP phosphodiesterase 4B (Homo sapiens) (Q07343 whole entry, looked up): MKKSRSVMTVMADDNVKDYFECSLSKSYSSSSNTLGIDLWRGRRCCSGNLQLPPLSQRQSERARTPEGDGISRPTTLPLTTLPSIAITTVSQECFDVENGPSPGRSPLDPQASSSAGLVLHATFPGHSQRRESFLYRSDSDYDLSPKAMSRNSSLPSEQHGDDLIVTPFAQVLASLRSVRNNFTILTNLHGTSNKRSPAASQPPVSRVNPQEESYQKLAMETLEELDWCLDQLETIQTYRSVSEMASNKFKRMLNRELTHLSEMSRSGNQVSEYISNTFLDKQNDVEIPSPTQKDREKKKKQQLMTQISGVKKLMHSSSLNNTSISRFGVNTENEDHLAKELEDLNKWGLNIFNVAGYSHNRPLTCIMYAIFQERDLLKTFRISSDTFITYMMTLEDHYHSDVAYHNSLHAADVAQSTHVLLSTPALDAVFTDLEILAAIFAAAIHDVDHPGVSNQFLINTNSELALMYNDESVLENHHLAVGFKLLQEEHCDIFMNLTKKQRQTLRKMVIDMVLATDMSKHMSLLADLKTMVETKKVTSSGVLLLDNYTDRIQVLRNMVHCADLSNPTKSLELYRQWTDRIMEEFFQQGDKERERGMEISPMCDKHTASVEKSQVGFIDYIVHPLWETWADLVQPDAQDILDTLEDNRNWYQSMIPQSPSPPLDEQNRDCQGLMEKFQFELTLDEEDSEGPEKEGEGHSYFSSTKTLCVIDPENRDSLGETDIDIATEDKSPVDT
How it was run: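 ACTOne HEK293 cells carry a modified cAMP-gated CNG channel and express endogenous PDE4; plated 1000 cells/well, compounds up to 22.9 uM final. Membrane-potential dye fluorescence (ex 535/em 590) was read; parental cells received 10 uM forskolin + 100 uM RO 20-1724.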

[9] = target: Cytochrome P450 2C9 (Homo sapiens) (UniProt P11712); experiment: qHTS Assay for Inhibitors and Substrates of Cytochrome P450 2C9 (AID 883; active means well fitted curve in the direction sought with a large enough effect; an effect the other way counts as inactive or inconclusive; further: on the % scale 0 is the no-effect control and ±100 the full control effect; nearly all actives have a fitted effect of over 60% in size)
Sequence of Cytochrome P450 2C9 (Homo sapiens) (P11712 whole entry, looked up): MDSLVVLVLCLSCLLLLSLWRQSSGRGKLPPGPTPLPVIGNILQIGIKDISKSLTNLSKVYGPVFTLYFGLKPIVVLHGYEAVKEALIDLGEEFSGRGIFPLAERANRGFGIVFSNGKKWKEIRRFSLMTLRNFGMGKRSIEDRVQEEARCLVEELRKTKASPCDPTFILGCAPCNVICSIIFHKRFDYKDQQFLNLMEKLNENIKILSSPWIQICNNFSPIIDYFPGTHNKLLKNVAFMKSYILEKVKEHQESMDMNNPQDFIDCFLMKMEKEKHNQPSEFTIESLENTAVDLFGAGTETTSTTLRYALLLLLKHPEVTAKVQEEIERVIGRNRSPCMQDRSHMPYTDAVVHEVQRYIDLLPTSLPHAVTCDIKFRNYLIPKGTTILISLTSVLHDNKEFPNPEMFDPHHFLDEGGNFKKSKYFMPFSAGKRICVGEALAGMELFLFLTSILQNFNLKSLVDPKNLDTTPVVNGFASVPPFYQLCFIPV
How it was run: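 Signal: luciferase luminescence reporting luciferin produced by CYP2C9. Conditions: 10nM enzyme, Luciferin-H 100uM at KM, 25mM KPO4, 37C, 60 min NADPH-driven reaction. Reference: 57uM sulphaphenazole as 100% inhibition.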

[10] = target: Cytochrome P450 2D6 (Homo sapiens) (UniProt P10635); experiment: qHTS Assay for Inhibitors and Substrates of Cytochrome P450 2D6 (AID 891; active means well fitted curve in the direction sought with a large enough effect; an effect the other way counts as inactive or inconclusive;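 further: luciferin methyl ether substrate demethylated by CYP2D6 with NADPH regeneration; on the % scale 0 is the no-effect control and ±100 the full control effect; nearly all actives have a fitted effect of over 60% in size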)
Sequence of Cytochrome P450 2D6 (Homo sapiens) (P10635 whole entry, looked up): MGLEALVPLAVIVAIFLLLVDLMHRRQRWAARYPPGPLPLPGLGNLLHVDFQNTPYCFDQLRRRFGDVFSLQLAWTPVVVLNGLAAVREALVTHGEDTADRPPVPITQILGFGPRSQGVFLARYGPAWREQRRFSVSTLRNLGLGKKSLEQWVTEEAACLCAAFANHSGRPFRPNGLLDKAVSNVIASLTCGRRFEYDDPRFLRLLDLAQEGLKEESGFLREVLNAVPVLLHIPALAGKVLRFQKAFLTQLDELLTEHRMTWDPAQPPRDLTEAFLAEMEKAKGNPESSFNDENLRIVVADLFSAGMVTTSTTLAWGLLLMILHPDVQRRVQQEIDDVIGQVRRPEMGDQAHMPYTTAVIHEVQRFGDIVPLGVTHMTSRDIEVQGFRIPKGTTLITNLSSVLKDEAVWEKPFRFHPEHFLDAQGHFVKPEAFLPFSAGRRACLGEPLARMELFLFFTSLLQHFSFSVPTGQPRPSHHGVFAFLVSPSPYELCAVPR
How it was run: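 Luminescent read-out of luciferin formed by 5 nM human CYP2D6 demethylating 30 uM Luciferin-ME EGE (Km level) over 60 min at room temperature after NADPH regeneration addition. Data normalized to full inhibition by 1.43 uM quinidine.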

[11] = target: Cytochrome P450 2C19 (Homo sapiens) (UniProt P33261); experiment: qHTS Assay for Inhibitors and Substrates of Cytochrome P450 2C19 (AID 899; active means well fitted curve in the direction sought with a large enough effect; an effect the other way counts as inactive or inconclusive; further: on the % scale 0 is the no-effect control and ±100 the full control effect; nearly all actives have a fitted effect of over 60% in size)
Sequence of Cytochrome P450 2C19 (Homo sapiens) (P33261 whole entry, looked up): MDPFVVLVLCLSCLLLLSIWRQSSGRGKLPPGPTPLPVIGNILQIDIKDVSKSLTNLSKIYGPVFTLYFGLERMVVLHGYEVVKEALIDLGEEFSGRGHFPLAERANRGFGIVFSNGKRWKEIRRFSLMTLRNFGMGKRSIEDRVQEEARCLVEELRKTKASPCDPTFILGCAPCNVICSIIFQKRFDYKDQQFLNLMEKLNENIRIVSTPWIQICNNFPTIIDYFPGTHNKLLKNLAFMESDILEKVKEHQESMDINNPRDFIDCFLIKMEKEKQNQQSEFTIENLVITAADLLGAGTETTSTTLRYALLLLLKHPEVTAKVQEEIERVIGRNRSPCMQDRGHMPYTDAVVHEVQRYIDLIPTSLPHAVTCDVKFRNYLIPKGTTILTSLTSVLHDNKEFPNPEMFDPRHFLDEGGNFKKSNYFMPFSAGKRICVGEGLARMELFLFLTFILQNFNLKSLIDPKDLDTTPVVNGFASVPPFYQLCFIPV
How it was run: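 Signal comes from luciferase acting on luciferin released by CYP2C19-mediated hydroxylation of Luciferin-H EGE, 10uM (KM). Assay mix: 5nM enzyme, 50mM KPO4; 60 min at 37C with NADPH regeneration. Data normalized against 57uM ketoconazole.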

[12] = target: Guanine nucleotide-binding protein G(i) subunit alpha-1 (Homo sapiens) (UniProt P63096); experiment: qHTS Assay for Inhibitors of RGS12 GoLoco Motif Activity (Green Fluorophore) (AID 879; active means well fitted curve in the direction sought with a large enough effect; an effect the other way counts as inactive or inconclusive;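 further: 0% = labeled peptide with Gαi1 and full inhibition = labeled peptide alone without protein; negative values mean loss of peptide binding seen as reduced polarization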)
Sequence of Guanine nucleotide-binding protein G(i) subunit alpha-1 (Homo sapiens) (P63096 whole entry, looked up): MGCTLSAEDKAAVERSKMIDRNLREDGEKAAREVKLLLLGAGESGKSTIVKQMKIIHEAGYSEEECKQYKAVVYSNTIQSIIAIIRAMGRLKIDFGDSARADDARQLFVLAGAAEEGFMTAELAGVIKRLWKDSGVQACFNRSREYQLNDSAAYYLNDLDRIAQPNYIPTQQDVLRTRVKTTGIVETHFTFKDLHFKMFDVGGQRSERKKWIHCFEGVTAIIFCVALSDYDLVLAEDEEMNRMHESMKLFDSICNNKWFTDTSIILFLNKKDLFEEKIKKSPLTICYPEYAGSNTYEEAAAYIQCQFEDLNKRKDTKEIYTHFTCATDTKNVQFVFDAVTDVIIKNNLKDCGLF
How it was run: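 A drop in FITC polarization marked displacement of the FITC-tagged RGS12 GoLoco peptide (10 nM) from Gαi1 (50 nM). Compounds were incubated 10 min at room temperature in Tris pH 7.5 buffer containing 150 mM NaCl, 0.1 mM GDP and 0.05% NP40; unlabeled peptide titration served as control.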

[13] = target: Cytochrome P450 3A4 (Homo sapiens) (UniProt P08684); experiment: qHTS Assay for Activators of Cytochrome P450 3A4 (AID 885; active means well fitted curve in the direction sought with a large enough effect; an effect the other way counts as inactive or inconclusive; further: nearly all actives have a fitted effect of over 65% in size)
How it was run: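 CYP3A4 activity: Luciferin-PPXE O-dealkylation, 25uM substrate, 200mM KPO4, RT throughout. Read-out is luciferase luminescence; higher values reflect activation.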

[14] = qHTS Assay for Identification of Small Molecule Antagonists for NFkB Signaling Pathway (AID 895; active means well fitted inhibition curve with a large enough effect in the signal ratio, with a control signal flat, not every such curve was filed as active; the % refers to the signal ratio; further: potency means the concentration at half of the fitted maximal effect)
How it was run: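 ME-180 NFkB-bla cells (beta-lactamase under NFkB response element), plated overnight, treated with compound then 10 pM TNF alpha (about EC50) for 5 hrs at 37 C. LiveBLAzer FRET read at 460/530 nm emission, 405 nm excitation.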

[15] = qHTS Assay for Identification of Small Molecule Agonists for Thrombopoietin (TPO) Signaling Pathway (AID 917; active means well fitted curve in the direction sought with a large enough effect; an effect the other way counts as inactive or inconclusive; further: on the % scale 0 is the no-effect control and ±100 the full control effect)
How it was run: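 Quantitative HTS for pathway activators: compounds were pin-transferred onto IL-3-starved Ba/F3 cells expressing human TPO receptor, TPO was added at its EC50 (26 pM final), and after 24 hrs at 37 C reporter luciferase was measured.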

[16] = target: Muscarinic acetylcholine receptor M1 (Rattus norvegicus) (UniProt P08482); experiment: qHTS Assay for Antagonists of Acetylcholine Muscarinic M1 Receptor: Kinetic Measurement of Intracellular Calcium Response (AID 943; active means well fitted curve in the direction sought with a large enough effect; an effect the other way counts as inactive or inconclusive; further: potency means the concentration at half of the fitted maximal effect; nearly all actives have a fitted effect of over 75% in size)
How it was run: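 Antagonism is measured as inhibition of the carbachol-evoked calcium rise in CHO cells transfected with rat M1. Cells are dye-loaded, exposed to compound for 10 min, then stimulated with 100 nM carbachol (EC80).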

[17] = target: Pyruvate kinase (Leishmania mexicana) (UniProt Q27686); experiment: qHTS Validation Assay for Inhibitors of Leishmania Mexicana Pyruvate Kinase (AID 945; active means well fitted curve in the direction sought with a large enough effect; an effect the other way counts as inactive or inconclusive;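 further: 0% = DMSO only neutral control wells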)
How it was run: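 The enzyme is a highly purified E451W mutant of LmPYK used at 0.2 nM. It converts 0.5 mM PEP and 0.1 mM ADP over 1 h at room temperature; product ATP is quantified by luciferase luminescence relative to DMSO controls.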

[18] = target: Pyruvate kinase PKM (Homo sapiens) (UniProt P14618); experiment: qHTS Assay for Activators of Human Muscle Pyruvate Kinase (AID 954; active means well fitted curve in the direction sought with a large enough effect, not every such curve was filed as active;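 further: 0% = uninhibited enzyme and -100% = no enzyme or full thiadiazolimine inhibition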)
Sequence of Pyruvate kinase PKM (Homo sapiens) (P14618 whole entry, looked up): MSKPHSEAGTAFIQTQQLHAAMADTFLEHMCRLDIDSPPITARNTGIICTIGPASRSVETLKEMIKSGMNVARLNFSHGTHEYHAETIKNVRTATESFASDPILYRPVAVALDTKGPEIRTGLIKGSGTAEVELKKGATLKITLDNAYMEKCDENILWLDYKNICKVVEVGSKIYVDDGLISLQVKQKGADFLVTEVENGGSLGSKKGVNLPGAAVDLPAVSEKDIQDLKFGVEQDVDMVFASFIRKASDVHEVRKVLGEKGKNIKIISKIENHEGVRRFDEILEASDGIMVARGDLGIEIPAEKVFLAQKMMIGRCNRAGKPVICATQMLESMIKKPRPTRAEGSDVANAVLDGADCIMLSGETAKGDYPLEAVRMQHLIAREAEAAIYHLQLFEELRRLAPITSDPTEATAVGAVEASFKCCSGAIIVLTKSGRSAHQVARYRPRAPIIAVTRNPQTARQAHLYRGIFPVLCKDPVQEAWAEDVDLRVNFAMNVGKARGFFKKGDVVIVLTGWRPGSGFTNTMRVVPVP
How it was run: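 A coupled luminescent readout tracked ATP made from ADP by purified PKM2. Final conditions included 0.1 nM enzyme, PEP and ADP at 0.5 and 0.1 mM, pH 7.2 imidazole buffer with BSA, and a one-hour room-temperature reaction.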

[19] = target: Alpha-galactosidase (Coffea arabica) (UniProt Q42656); experiment: Counterscreen for Glucocerebrosidase Inhibitors: qHTS Assay for Coffee Bean alpha-Galactosidase at pH 4.5 (AID 957; active means well fitted curve in the direction sought with a large enough effect; an effect the other way counts as inactive or inconclusive;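 further: plate controls were enzyme alone for no effect and no enzyme for full effect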)
Sequence of Alpha-galactosidase (Coffea arabica) (Q42656 whole entry, looked up): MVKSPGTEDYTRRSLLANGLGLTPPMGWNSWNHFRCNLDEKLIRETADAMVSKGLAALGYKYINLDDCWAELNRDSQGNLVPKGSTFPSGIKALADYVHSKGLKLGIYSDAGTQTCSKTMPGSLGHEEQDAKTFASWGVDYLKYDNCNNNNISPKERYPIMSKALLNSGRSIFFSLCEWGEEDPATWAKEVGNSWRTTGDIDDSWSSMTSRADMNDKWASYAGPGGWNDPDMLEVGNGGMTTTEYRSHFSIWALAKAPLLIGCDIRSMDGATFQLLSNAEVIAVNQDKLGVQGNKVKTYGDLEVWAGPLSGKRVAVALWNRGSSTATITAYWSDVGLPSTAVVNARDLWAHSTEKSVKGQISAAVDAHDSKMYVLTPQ
How it was run: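 Enzyme is added first (2 nM final), then compounds titrated from 0.7 nM to 77 uM, then 80 uM 4-methylumbelliferyl alpha-D-galactopyranoside; after 20 min at room temperature a pH 10 NaOH/glycine stop precedes fluorescence reading at 365/440 nm.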

[20] = target: Alpha-galactosidase A (Homo sapiens) (UniProt P06280); experiment: Counterscreen for Glucocerebrosidase Inhibitors: qHTS Assay for Human alpha-Galactosidase at pH 4.5 (AID 992; active means well fitted curve in the direction sought with a large enough effect; an effect the other way counts as inactive or inconclusive; further: 0% is about no effect)
How it was run: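 Citrate buffer pH 4.5, Tween-20 0.005%. Enzyme 2 nM, substrate 80 uM, 20 min RT. Stop pH 10. Fluorescence Ex 365/Em 440. AC50 by Hill fit.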

[21] = target: alpha-glucosidase (Oryza sativa, rice) (UniProt Q653V4); experiment: Counterscreen for Glucocerebrosidase Inhibitors: qHTS Assay for Rice alpha-Glucosidase at pH 5.0 (AID 997; active means well fitted curve in the direction sought with a large enough effect; an effect the other way counts as inactive or inconclusive;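 further: 0% = full activity with enzyme and -100% = basal without enzyme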)
How it was run: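 Endpoint fluorogenic assay at pH 5.0: compounds (0.7 nM to 77 uM) titrated against 4 nM rice enzyme and 400 uM 4-MU-alpha-glucoside for 20 min at room temperature; NaOH/glycine stop, read ex 365/em 440 nm, Hill-fitted AC50.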

[22] = target: Alpha-galactosidase (Coffea arabica) (UniProt Q42656); experiment: Counterscreen for Glucocerebrosidase Inhibitors: qHTS Assay for Coffee Bean alpha-Galactosidase at pH 5.9 (AID 998; active means well fitted curve in the direction sought with a large enough effect; an effect the other way counts as inactive or inconclusive;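 further: plate controls were uninhibited enzyme for no effect and no-enzyme basal signal for full effect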)
How it was run: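 Enzyme 2 nM + cpd (0.7 nM–77 uM titration) + 4-MU-alpha-Gal 80 uM, pH 5.9 citrate/Tween-20, RT 20 min, NaOH/glycine stop pH 10, fluor 365/440. Normalized to no-enzyme and full-activity controls; Hill-fit AC50.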

CC(=O)CC(C)(C)n1c[n+](C)nn1
inactive: activity change, negative = inhibition [1] -8.26% | activity change, negative = inhibition [2] -3.99% | outcome [3] | Potency [4] > 20.6 µM

O=C(c1ccco1)C12CN3CN(CN(C3)C1)C2
inactive: activity change, negative = inhibition [1] 4.87% | activity change, negative = inhibition [2] -11.2% | outcome [3] | Potency [4] > 20.6 µM

CCCCNC(=O)Nc1ccc(C(O)(C(=O)OC)C(F)(F)F)cc1 (centres undefined)
inactive: activity change, negative = inhibition [1] -12.1% | activity change, negative = inhibition [2] 26.8% | outcome [3] | Potency [4] > 20.6 µM

CCOC(=O)C1=C(C)OC(N)=C(C(=O)OCC)[C@@]12C(=O)N(CC(N)=O)c1ccccc12
inactive: activity change, negative = inhibition [1] 1.68% | activity change, negative = inhibition [2] 2.5% | outcome [3] | Potency [4] > 20.6 µM

CCN(CC)c1ccc(N=Cc2c(O)n(-c3ccccc3C)c(=O)[nH]c2=O)cc1
inactive: activity change, negative = inhibition [1] -21.6% | activity change, negative = inhibition [2] -29.8% | outcome [3] | Potency [4] > 20.6 µM

C[N+]1(C)[C@@H]2CC(OC(=O)[C@@H](CO)c3ccccc3)C[C@@H]1[C@H]1O[C@H]12 (some centres undefined)
inactive: activity change, negative = inhibition [1] 0.541% [at 7.69 µM] | activity change, negative = inhibition [5] -22.8% [at 11.4 µM] | outcome [3] | Potency [4] > 46 µM | Potency [6] > 9.22 µM | activity change, negative = inhibition [7] 0.144% [at 11.4 µM]

COc1cccc(-n2c(O)c(C=NCCN3CCOCC3)c(=O)[nH]c2=O)c1
inactive: activity change, negative = inhibition [1] 0.139% | activity change, negative = inhibition [2] 11% | outcome [3] | Potency [4] > 20.6 µM

CCN(CC)CCN=Cc1c(O)n(CCc2ccccc2)c(=O)[nH]c1=O
inactive: activity change, negative = inhibition [1] -7.05% | activity change, negative = inhibition [2] -1.81% | outcome [3] | Potency [4] > 20.6 µM

C=CCOC(=O)C1=C(C)OC(N)=C(C#N)[C@@]12C(=O)N(CC(N)=O)c1ccccc12
inactive: activity change, negative = inhibition [1] 6.24% | activity change, negative = inhibition [2] -10.1% | outcome [3] | Potency [4] > 20.6 µM

CC(=O)OC1N=C(c2ccccc2)c2ccccc2NC1=O (centres undefined)
inactive: activity change, negative = inhibition [1] -8.32% | activity change, negative = inhibition [2] 11.5% | outcome [3] | Potency [4] > 20.6 µM

O=c1[nH]c(=O)n(Cc2ccccc2)c(O)c1C=NCCN1CCNCC1
inactive: activity change, negative = inhibition [1] 1.47% | activity change, negative = inhibition [2] -23.3% | outcome [3] | Potency [4] > 20.6 µM

COC[C@@H]1OC(=O)c2coc3c2[C@]1(C)C1=C(C3=O)[C@H]2CCC(=O)[C@]2(C)C[C@@H]1OC(C)=O
inactive: Potency [5] | Potency [4] > 46 µM | Potency [6] > 46 µM | outcome [8] | Potency [9] | Potency [10] | Potency [11]
active: activity change, negative = inhibition [1] -78.2% [at 38 µM]

CN(C)CCc1nn[nH]n1
inactive: activity change, negative = inhibition [1] 1.85% | activity change, negative = inhibition [2] -0.26% | outcome [3] | Potency [4] > 20.6 µM

C=CCN1C[C@@H](C)N([C@H](c2ccc(C(=O)N(CC)CC)cc2)c2cccc(OC)c2)C[C@H]1C
inactive: activity change, negative = inhibition [1] -9.21% [at 38 µM] | Potency [5] | Potency [4] > 46 µM | Potency [6] > 46 µM | outcome [7] | outcome [8] | Potency [12] | Potency [13] | outcome [15] | Potency [17] | outcome [18] | outcome [19] | outcome [20] | outcome [21] | outcome [22]
active: Potency [14] 5.01 µM | Potency [16] 14.1 µM

O=c1[nH]c(=O)n(Cc2ccccc2)c(O)c1C=NCCN1CCOCC1
inactive: activity change, negative = inhibition [1] 1.24% | activity change, negative = inhibition [2] -7.84% | outcome [3] | Potency [4] > 20.6 µM
